Screen size: about 42,000 sequences; about 3,100 (7.4%) were called active. Rule as the data show it: active = GI50 up to about 1.1 µM and inactive = higher. Only a sample is shown. Measured potencies and affinities stand elsewhere.

The experiment deals with Hs-578T.
The GI50 is the concentration giving 50% growth inhibition. A low value points to more potent growth inhibition. With CISPLATIN, CHEMBL11359, growth was halved (GI50) at 4.98 µM.

With “[Bis(aminomethyl)tetramethylenesilane]tetrachloropaltinum(IV), CHEMBL2146189”, the GI50 is 21.2 µM.

Take “[Bis(aminomethyl)dimethylsilane]tetrachloroplatinum(IV), CHEMBL2146190”: the GI50 is > 100 µM.

Turning to “[Bis(aminomethyl)pentamethylenesilane]dichloropaltinum(II), CHEMBL2146202”, the 50% growth inhibitory concentration (GI50) was determined as 1.18 µM.

In turn, “[Bis(aminomethyl)tetramethylenesilane]dichloropaltinum(II), CHEMBL2146205” returned a GI50 of 32.4 µM. Against the preceding substance, the GI50 is about 27-fold higher.

On to “[Bis(aminomethyl)pentamethylenesilane]tetrachloropaltinum(IV), CHEMBL2146204”, for which growth was halved (GI50) at 28.8 µM.

These data come from ChEMBL document CHEMBL1201862, “PubChem BioAssay data set” (2004).
